# Data from the supplement of paper PMC10681739.
# How the values were obtained:
# ETS1 [1] = target: T1, ETS1 (UniProt P14921); experiment: ETS1 binding intensity (PBM fluorescence), ETS1 alone (arbitrary fluorescence units); higher = stronger binding; conditions: ETS1 concentration 1 nM; RUNX1 concentration 0 nM
# T1 sequence: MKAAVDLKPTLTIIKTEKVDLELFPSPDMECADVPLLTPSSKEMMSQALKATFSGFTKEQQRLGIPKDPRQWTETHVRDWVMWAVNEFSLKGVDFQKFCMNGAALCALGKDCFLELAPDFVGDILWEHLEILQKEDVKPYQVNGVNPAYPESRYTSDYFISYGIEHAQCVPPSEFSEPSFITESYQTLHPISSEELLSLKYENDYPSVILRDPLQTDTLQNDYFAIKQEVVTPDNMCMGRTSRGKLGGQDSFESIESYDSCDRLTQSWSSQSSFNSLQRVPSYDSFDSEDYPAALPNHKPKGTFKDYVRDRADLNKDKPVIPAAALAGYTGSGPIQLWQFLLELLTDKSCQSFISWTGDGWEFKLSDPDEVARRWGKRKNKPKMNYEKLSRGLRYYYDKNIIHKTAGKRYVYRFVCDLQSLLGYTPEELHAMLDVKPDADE
# RUNX1 [2] = target: RUNX1 (UniProt Q01196); experiment: RUNX1 binding intensity (PBM fluorescence), RUNX1 alone (arbitrary fluorescence units); higher = stronger binding; conditions: RUNX1 concentration 2 nM; ETS1 concentration 0 nM
# Method: (§1)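 Cooperative gcPBM on 36-bp genomic probes with neighbouring ETS1 and RUNX1 sites. Recombinant human RUNX1 (2 nM) was incubated alone or with ETS1 (25 nM) and detected with anti-RUNX1 antibody plus Alexa488 secondary. Values are medians over 4 replicate spots; the RUNX1+ETS1 data were normalised to the RUNX1-only data. The probes sit in constant array flanks that are not printed.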
# ETS1 [3] = target: T1, ETS1; experiment: ETS1 binding intensity (PBM fluorescence) in presence of RUNX1, normalised to ETS1-only experiment (arbitrary fluorescence units); higher = stronger binding; conditions: ETS1 concentration 1 nM; RUNX1 concentration 25 nM
# RUNX1 [4] = target: RUNX1 (UniProt Q01196); experiment: RUNX1 binding intensity (PBM fluorescence) in presence of ETS1, normalised to RUNX1-only experiment (arbitrary fluorescence units); higher = stronger binding; conditions: RUNX1 concentration 2 nM; ETS1 concentration 25 nM
# Method: as §1
# 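For RUNX1 binding intensity (PBM fluorescence) in presence of ETS1, normalised to RUNX1-only experiment in this document: Full-length recombinant human ETS1 or RUNX1 bound to double-stranded 36-bp genomic probes on microarrays, detected by protein-specific primary antibody and Alexa488 secondary, spot fluorescence as median of four replicate spots.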
# 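For RUNX1 binding intensity (PBM fluorescence), RUNX1 alone in this document: Full-length recombinant human RUNX1 bound to double-stranded 36-bp genomic probes on a high-density microarray, scored as Alexa488 fluorescence per spot via anti-RUNX1 antibody, median of four replicate spots.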
# Sequence of RUNX1 (Q01196 whole entry): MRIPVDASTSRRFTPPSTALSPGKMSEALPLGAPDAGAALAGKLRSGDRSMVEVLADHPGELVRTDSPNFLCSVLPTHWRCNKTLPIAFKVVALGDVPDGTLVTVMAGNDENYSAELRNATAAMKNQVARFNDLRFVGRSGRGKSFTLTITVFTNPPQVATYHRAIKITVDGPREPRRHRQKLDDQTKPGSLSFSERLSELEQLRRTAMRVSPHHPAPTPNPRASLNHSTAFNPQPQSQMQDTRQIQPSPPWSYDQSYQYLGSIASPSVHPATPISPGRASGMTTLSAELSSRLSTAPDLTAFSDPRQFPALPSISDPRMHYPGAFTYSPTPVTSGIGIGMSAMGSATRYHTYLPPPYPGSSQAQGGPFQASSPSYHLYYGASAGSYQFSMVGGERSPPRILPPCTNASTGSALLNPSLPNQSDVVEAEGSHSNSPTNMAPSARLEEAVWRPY
Sequence,ETS1 binding intensity (ETS1 [1]),RUNX1 binding intensity (RUNX1 [2]),ETS1 binding intensity (ETS1 [3]),RUNX1 binding intensity (RUNX1 [4])
GGCCAGGCAGGAAGTCCCGCGCCACAAGCGGCCGTC,3050,758,3300,1230
CAAGCACATTACGGAAGAGGCTGACCGCAAATACGA,595,4550,6680,6950
TGCCTCACCTCACATCCGTTTGTGGCTGCCGAGTGC,1090,950,1310,1880
CAGACAGGAGGCGGATGTGGGTGGCGCAGAATGAGC,1820,688,2250,1920
TGGCAGCCACATCCTGCCTGTGGCTAGGTCAACCCA,1220,794,1290,3730
ATCTTCCGTAGCAGTCAGGTGTTTTGTGGTTTGCAG,460,1490,1300,2670
TGGTGGCTATTTCCTCTCCCGCTGTGGTCCCTGGAG,563,728,535,1470
TACTAGTTTGGGGCATCCTGTGGTATAGGGGAAGCA,4100,797,4560,1080
CCTTCCTTCCTGCTGTGTACGTTGTGGTCACAGCAC,419,1240,932,3550
GAACCACTTCCCTGAAACCATTTACCACATAAATCT,383,1510,904,2470
GAAGCGATATTTCCTCCTGGGGTTGACCGCCCCGTG,492,761,478,1090
CCTGCCTTCCGTCTTCCAGGCAGAACCACAGAGAGG,432,1180,481,1230
TGAGCAAGTTCCTTCCTGTCTGTGGTCCAGGGTTTA,757,747,881,1510
CGGTTCCGGCGCCTGAAGTTTTAGCTGCGGTGGCGG,347,794,676,1720
CCGGGTAGGATCCGGTTGCCTTTCTGCGGTGGAGGA,410,848,798,1480
TGGCTGTGAGCTGCAGGATGTGGTCAGGAGAGGAAG,2180,804,19700,2310
TGTCATCCCGGAAACTGATAACAAGACCGCGAGTCA,1910,807,2530,1450
GGCCGGGGGCAGGAAGCTGCGGCGCTGGCTCCCCCC,2510,649,3390,884
TTGGTTGTTGCCAGAGGATGTGGGTTGGCGGGGGAG,1690,897,4480,933
GCCCAGGGAAGCACTTCCTGCGGGGCGCGGTGCAGC,1030,744,1270,1500
TGACTTCCTCCTCTTCACTAACAGAAACCTCAATTT,440,1400,526,2570

Sequence,ETS1 binding intensity (ETS1 [1]),RUNX1 binding intensity (RUNX1 [2]),ETS1 binding intensity (ETS1 [3]),RUNX1 binding intensity (RUNX1 [4])
GGCAACCGGCCCCGGAAGTTGCGGCAGGTGCGTCCA,5780,685,8090,1640
GACCAATGTAAACAAGGATGTGGGTTCTCCGGGCAC,929,706,2030,928
TGATTAAAAACAGGATGTGGGTGAATAGTCATGCAT,4810,759,7580,2490
TGACATCCTCTGAGGCAGCAAGCTGCGGTGAAGTCT,400,704,561,1300
CTGTCCGCTACATCCGGGACCTGCGGGACCGCCGAT,1770,823,2430,2300
GGCCGACGGGAAGTGTAGTCCGGCCTGCGGTCCGGG,801,704,1910,1050
CTAAACCGGAAGCCGCCCCTCTGACCGCTCTAAAAC,5350,1070,5990,2010
ACTTACAAAGGAAGTGACAGAACCACAGAAAAGACC,1230,732,2660,1240
TTGGTCAGCCTGCTTCCGGCTGTGGCTTCAGTTAGT,1770,774,1920,1420
GCCGCGCGGAAGCCTCCGCCCTGTGGTTTTGGAGCC,368,1030,993,1530
TGGGGACAGGAAATGTTTACTGCCTGTGGCTTGCTG,3340,705,4240,981
GTTGGGCTTTGAGGATGTGGGTTCTAGAAGTTTACA,928,890,2120,1050
CTGGGGAGGAAGCCTGAGGTGTGTGGTTTTGTTAAC,374,1040,811,983
AGTGGAGTAGGAACCGGAAAACCACAATAAGTCCCA,2170,1470,12400,3630
TCCTTAATGGTTCCGGCGGCAGGGACCGCAGCGACG,460,824,526,914
CCGCGAGCCGTCACTTCCTGTGGGCTGGGCCGAGCC,1910,924,2470,1940
CTGCCGCTGCCTTCCGCCCCCACACACGCACACCAC,686,1240,741,1640
GCCCACCCGCTTCCGGTTGTGGGCCCCGCCCGCCGA,5540,801,7350,7040
GAGCAGGAAGCACCCCCAGCACAGGCCTGCGGTGAG,438,741,1350,911
GCTGCAGCAGGCGGGAAGTCTGCGGTTCGCGGGCTC,622,1150,6590,1830
